From PubChem
LMNA splice mod: LMNA splicing modulation. HeLa LMNA splicing GFP/RFP minigene ratio, 48 h. Potency, µM (titrated, usually from 46.1 µM), for the others: at the top dose ratio change, negative = inhibition, most hits filed as inhibitors. hit rate 0.01% among 200,000. AID 1487; active means well fitted inhibition curve with a large enough effect in the signal ratio, with a control signal flat, not every such curve was filed as active; inconclusive means small, poorly fitted or top-dose-only effect, or effect the other way, or a change in a side signal; the % refers to the signal ratio
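S3 HeLa stable clones carrying a lamin A-EGFP splicing minigene plus DsRed2 were seeded at 600 cells/well in Opti-MEM with 2% FBS, pin-dosed and incubated 48 h at 37°C. Acumen cytometry (488 nm) gave the GFP/RFP total-intensity ratio.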
APE1 inh-1: APE1 (human) endonuclease inhibition; AID 2517; P27695; Potency, µM (highest dose often 65.8 µM), inactives show at the top dose activity change, negative = inhibition, usual class: inhibitors; recombinant APE1, TAMRA/BHQ-2 abasic DNA cleavage fluorescence; hit rate 0.35% among 350,000;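 further: plate controls were vehicle for no effect and reference inhibitor for full effect; nearly all actives have a fitted effect of over 55% in size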
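Readout is kinetic fluorescence (ex 525, em 598 nm) from cleavage of 50 nM TAMRA/BHQ-2 THF abasic duplex by 0.75 nM APE1, compound added 15 min beforehand at RT.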
KAT2A inh: blocks human GCN5L2 histone acetyltransferase. GCN5L2 HAT assay, ThioGlo1 CoA-SH fluorescence. Potency, µM (titrated, usually from 58.9 µM), inactives show at the highest dose activity change, negative = inhibition, hits mostly inhibitors. hit rate 0.21% among 390,000. AID 504327
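Free CoA generated was detected with ThioGlo1 (50uM) fluorescence at Ex340nm/Em540nm, read immediately and after 20 min at room temperature. Enzyme, 20 nM in HEPES pH 7.5 buffer, saw compounds 15 min before adding 75uM H3(1-25) peptide and 70uM acetyl-CoA.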
BLM inh-1: Bloom syndrome helicase (human) inhibition; recombinant BLM DNA unwinding, fluorescence dequenching; P54132; Potency, µM (doses to about 56.1 µM), inactives show top-dose activity change, negative = inhibition, most hits filed as inhibitors; hit rate 0.2% among 350,000;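 further: plate controls were vehicle for no effect and no enzyme for full effect; nearly all actives have a fitted effect of over 35% in size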
RECQ1 inh-1: RECQ1 (human) helicase inhibition; hit rate 0.54% among 240,000; AID 2549; P46063; Potency, µM (highest dose often 57.3 µM), for the others: top-dose activity, negative = inhibition, usual class: inhibitors; RECQ1 DNA unwinding, red fluorescence kinetic read;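 further: plate controls were vehicle for no effect and no enzyme for full effect; nearly all actives have a fitted effect of over 30% in size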
Target sequence (P46063 whole entry, looked up): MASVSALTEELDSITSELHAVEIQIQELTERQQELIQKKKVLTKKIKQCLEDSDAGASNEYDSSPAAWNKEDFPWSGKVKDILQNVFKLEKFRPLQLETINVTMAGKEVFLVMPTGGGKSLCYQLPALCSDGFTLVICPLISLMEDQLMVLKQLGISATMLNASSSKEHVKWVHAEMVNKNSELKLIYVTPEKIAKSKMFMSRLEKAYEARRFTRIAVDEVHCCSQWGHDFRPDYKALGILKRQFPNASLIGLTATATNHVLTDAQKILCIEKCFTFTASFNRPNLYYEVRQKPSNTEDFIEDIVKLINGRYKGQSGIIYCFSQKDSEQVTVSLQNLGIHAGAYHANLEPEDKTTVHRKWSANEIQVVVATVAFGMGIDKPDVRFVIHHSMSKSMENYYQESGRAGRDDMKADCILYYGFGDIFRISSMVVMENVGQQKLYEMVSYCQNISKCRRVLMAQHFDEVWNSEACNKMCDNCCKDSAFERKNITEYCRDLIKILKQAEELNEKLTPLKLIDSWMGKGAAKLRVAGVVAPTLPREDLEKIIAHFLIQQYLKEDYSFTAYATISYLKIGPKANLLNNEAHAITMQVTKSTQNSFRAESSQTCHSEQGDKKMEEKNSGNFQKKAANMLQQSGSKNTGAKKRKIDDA
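50 nM RECQ1T1 preincubated 15 min with compound in Tris pH 8.0 buffer with MgCl2, DTT, Tween-20 and 2.5 ug/ml poly(dI-dC); started with 200 nM TAMRA/BHQ-2 forked duplex and 2 mM ATP. Unwinding read as fluorescence (525/598 nm), two reads 2 h apart.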
TDP1 block: blocks human tyrosyl-DNA phosphodiesterase 1 | hit rate 0.28% among 350,000 | Potency, µM (doses to about 130 µM), for inactives: top-dose activity change, negative = inhibition, most hits filed as inhibitors | recombinant TDP1, AlphaScreen DNA substrate cleavage | AID 485290; further: nearly all actives have a fitted effect of over 40% in size
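Signal: AlphaScreen proximity between streptavidin donor and anti-FITC acceptor beads on intact substrate. Reaction: Tdp1 1 nM, substrate 15 nM final, 5 min RT after 15 min compound preincubation.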
DNA dye displace: counter-screen for APE1 inhibitors: DNA dye displacement; shares compounds with APE1 inh-1; DNA fluorescent dye displacement counterscreen, fluorescence; Potency, µM (series often up to 28.5 µM), inactives show top-dose activity change, negative = inhibition, most hits filed as inhibitors; hit rate 7% among 480;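 further: loss of thiazole orange fluorescence as the dye is displaced from duplex DNA; 0% = ThO with dsDNA and no compound and -100% = ThO without dsDNA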
Endo IV inh: Endo IV (E. coli) inhibition counter-screen; shares compounds with APE1 inh-1; E. coli Endo IV, fluorogenic AP-site DNA cleavage; Potency, µM (top dose mostly 27.1 µM), inactives show at the top dose activity change, negative = inhibition, actives largely listed as inhibitors; hit rate 4% among 560;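 further: plate controls were uninhibited enzyme wells for no effect and no enzyme buffer wells for full effect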
APE1 inh-2: confirmation of inhibitors of human APE1 endonuclease; hit rate 44% among 750; purified APE1, fluorogenic abasic-site DNA cleavage; Potency, µM (highest dose often 57.1 µM), inactives show at the highest dose activity change, negative = inhibition, most hits filed as inhibitors; AID 2572; shares compounds with APE1 inh-1; further: nearly all actives have a fitted effect of over 30% in size
APE1 FP: displaces DNA from human APE1 in FP assay; shares compounds with APE1 inh-1; APE1 binding to TAMRA-labelled double-stranded DNA, fluorescence polarization displacement; Potency, µM (series often up to 28.5 µM), inactives show top-dose activity, negative = inhibition, most hits filed as inhibitors; hit rate 7% among 480
BLM inh-2: confirmation of inhibitors of human Bloom syndrome helicase BLM | shares compounds with BLM inh-1 | AID 2585 | hit rate 40% among 220 | Potency, µM, inactives show max response, negative = inhibition, hits mostly inhibitors | BLM DNA unwinding, fluorescence quenching, biochemical;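 further: strand separation dequenches TAMRA so unwinding raises red fluorescence; series mostly up to about 69 µM; nearly all actives have a fitted effect of over 45% in size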
RECQ1 conf: confirmation of human RECQ1 helicase inhibitors; shares compounds with RECQ1 inh-1; RECQ1 helicase DNA unwinding, fluorescence; Potency, µM (highest dose often 229 µM), inactives show at the highest dose activity change, negative = inhibition, actives largely listed as inhibitors; hit rate 28% among 610; further: nearly all actives have a fitted effect of over 45% in size
ADP FP counter: displaces ADP in a fluorescence polarization counter-screen for RECQ1 hits | ADP fluorescence polarization displacement counterscreen | shares compounds with RECQ1 inh-1 | hit rate 27% among 530 | Potency, µM (titrated, usually from 228 µM), inactives show at the highest dose activity change, negative = inhibition, actives largely listed as inhibitors; further: nearly all actives have a fitted effect of over 45% in size
RECQ1 inh-2: confirmation of human RECQ1 helicase inhibitors; recombinant RECQ1 DNA unwinding, red fluorescence; Potency, µM (titrated, usually from 119 µM), without a hit: top-dose activity, negative = inhibition, hits mostly inhibitors; AID 504841; hit rate 15% among 1,100; shares compounds with RECQ1 inh-1; further: nearly all actives have a fitted effect of over 50% in size
The depositor's hits bear a star; i = inactive; ? = inconclusive; . = not tested or not shown; ! = not confirmed by another sample; [ ] = another dose, or the depositor's remark. A selection: hits, their analogues and other compounds. The true share with any hit is near 0.9%. Unless noted, the call rests on the fitted dose curve; in most records, active means well fitted curve in the direction sought with a large enough effect; inconclusive means small, poorly fitted or top-dose-only effect, or another doubt; inactive means no such curve, though single readings can be large; an effect the other way counts as inactive or inconclusive. Unless noted, on the % scale 0 is the no-effect control and ±100 the full control effect; potency means the concentration at half of the fitted maximal effect.

SMILES | LMNA splice mod | APE1 inh-1 | KAT2A inh | BLM inh-1 | RECQ1 inh-1 | TDP1 block | DNA dye displace | Endo IV inh | APE1 inh-2 | APE1 FP | RECQ1 conf | ADP FP counter | RECQ1 inh-2 | others
C=C/C(C)=C/[C@@]1(C)SC(=O)C(C)=C1O | -20% | 3.2µM* | . | . | 8.9µM* | ? | . | -20%[57.1 µM] | 2µM* | . | 40µM* | 11µM* | .
COc1ccc(/C=N/NC(=O)c2cc(O)c(O)c(O)c2)cc1Cn1cc([N+](=O)[O-])cn1 | -4%[46 µM] | 1.6µM* | -29% | ? | 1.8µM* | -5% | ? | 96% | 1.3µM* | -10% | ? | -10%[91.9 µM] | .
Cn1c(SCC(=O)Nc2ccc3nc(SCC(=O)N4CCCC4)sc3c2)nnc1-c1ccc(N)cc1 | 17% | 10µM* | -19% | -29% | 0.63µM* | 35µM* | . | . | ? | . | 7.1µM* | ? | ?
Cc1c(C(=O)O)sc2nc3n(c(=O)c12)CCC3 | 2%[9.22 µM] | ? | -11% | 4% | ? | 14µM* | . | . | ? | . | . | . | -14%
COc1cc(OC)cc(C(=O)NNC(=O)c2ccc(S(=O)(=O)N3CC(C)OC(C)C3)cc2)c1 (configuration not stated) | . | -12% | -8% | 1% | 0% | 3% | . | . | . | . | 10% | -1% | .
C[C@H]1Cc2c(COc3ccccc3)nc3c(c2CO1)CN(C(=O)C1CCCCC1)CC3 | 3%[9.22 µM] | -5%[12.4 µM] | . | -4%[12.4 µM] | i[11.5 µM] | 8%[12.3 µM] | . | . | . | . | . | . | .
NC[C@H](O)c1ccc(O)c(O)c1 | ? | 0.89µM*! | ? | 3.5µM* | 1.4µM* | 2.2µM*! | -6%[57.1 µM] | 10%[57.1 µM] | 0.79µM* | ? | 25µM*! | 10µM*! | .
O=C(CCCN1C(=O)/C(=C/c2ccco2)SC1=S)Nc1ccccc1C(=O)O | . | 20µM* | -25% | 9% | 8.9µM* | . | -10% | 119% | 13µM* | -30% | 28µM* | 50µM* | .
Cc1cccc(CNc2cc(-c3ccoc3)ncn2)c1 | ? | -3% | -4% | -13% | ? | -7%[56.1 µM] | . | . | . | . | . | . | -11%
N#C/C(=C\c1c[nH]c2ccccc12)C(=O)NC1CC1 | . | 7% | -4% | 0% | . | . | . | . | . | . | . | . | .
CNC[C@H](O)c1ccc(O)c(O)c1 | ? | 7.9µM*! | 5% | -3% | 18µM*! | 45µM*! | -3%[57.1 µM] | 31%[57.1 µM] | ? | -5%[57.1 µM] | ? | 14µM* | .
O=c1nc2s/c(=C\c3ccco3)c(=O)n2nc1Cc1ccc(F)cc1 | 4% | 7.9µM* | ? | -16% | 22µM* | ? | ? | 13% | 7.1µM* | ? | 56µM* | ? | ?
COc1ccc(C2=Nn3c(nnc3-c3ccc(OC)c(OC)c3)SC2)c(OC)c1 | . | -4% | . | -6% | 9% | 18% | . | . | . | . | . | . | .
N#C/C(=C/c1cccn1-c1cccc(C(=O)O)c1)c1ccc(Cl)cc1 | 12%[46 µM] | 11µM* | -9% | -25% | ? | . | ? | -6% | 5µM* | 1% | . | . | 45µM*
O=C1Nc2cc(C(=O)NCCN3CCCCCC3)ccc2S/C1=C\c1ccccc1 | . | 20% | 1% | -1% | . | 6% | . | . | . | . | . | . | .
S=C(Nc1ccc2nsnc2c1)N1CCCC1 | -21%[46 µM] | ? | ? | 7.9µM* | ? | 1% | . | . | . | . | . | . | 12% | BLM inh-2=?
COC(=O)C1=NOC2(C=C(Br)C(OC)=C(Br)C2=O)C1 (configuration not stated) | . | ? | . | 1%[12.4 µM] | 10%[11.5 µM] | -5%[21 µM] | . | . | . | . | . | . | .
CCCN(C(=O)c1cc2c(s1)CCC2)c1c(N)n(Cc2ccccc2)c(=O)[nH]c1=O | . | ? | -28% | 14µM* | 22µM* | . | . | . | . | . | 40µM* | 17%[91.9 µM] | -11% | BLM inh-2=?
CCOC(=O)/C=C1\CC(C(=O)OCC)Oc2c(OC)cccc21 (configuration not stated) | . | -6% | -6% | 2%[75.6 µM] | -7%[81.1 µM] | 0%[56.1 µM] | . | . | . | . | . | . | . | BLM inh-2=6%
CC(C)C(OC(=O)CNC(=O)c1ccccc1)C(=O)Nc1cc(C(F)(F)F)ccc1Cl (configuration not stated) | . | . | . | . | . | 0% | . | . | . | . | . | . | .
COC1=CC(=O)C(O)=C/C1=C\C=C\c1ccccc1 | ? | -1% | -15% | -7% | i | 18%[56.1 µM] | . | . | . | . | . | . | .
COc1ccc2c(c1)c(=O)oc1cc(OCC(=O)N3CCc4ccccc4C3)ccc12 | -6% | 10µM* | -18% | -19% | 14µM* | 13µM* | -3% | ? | 4µM* | -29% | -7%[114 µM] | 0%[91.9 µM] | ?
CC(C)OC(=O)c1cn(Cc2c(F)cccc2F)c2sc(-c3ccc(NC(=O)C(C)C)cc3)c(CN(C)Cc3ccccc3)c2c1=O | . | 5% | 0% | 36% | -1% | 10% | . | . | . | . | . | . | .
Cc1ccc(/C=c2\sc3nc(-c4ccccc4Br)nn3c2=O)o1 | -4% | 13µM* | -15% | -21% | ? | . | ? | 8% | -26%[24.4 µM] | 14% | . | . | 32%
